Measurements: ChEMBL document CHEMBL2218924, “A broad activity screen in support of a chemogenomic map for kinase signalling research and drug discovery” (Biochem J, 2013)

Columns and labels:
[1] = target: Calcium/calmodulin-dependent protein kinase type 1 (Homo sapiens) (UniProt Q14012); conditions: at 1 µM
[2] = target: Calcium/calmodulin-dependent protein kinase type 1 (Homo sapiens) (UniProt Q14012); conditions: at 10 µM
[3] = target: Calcium/calmodulin-dependent protein kinase type II subunit beta (Homo sapiens) (UniProt Q13554); conditions: at 1 µM
Sequence of Calcium/calmodulin-dependent protein kinase type II subunit beta (Homo sapiens) (Q13554 whole entry): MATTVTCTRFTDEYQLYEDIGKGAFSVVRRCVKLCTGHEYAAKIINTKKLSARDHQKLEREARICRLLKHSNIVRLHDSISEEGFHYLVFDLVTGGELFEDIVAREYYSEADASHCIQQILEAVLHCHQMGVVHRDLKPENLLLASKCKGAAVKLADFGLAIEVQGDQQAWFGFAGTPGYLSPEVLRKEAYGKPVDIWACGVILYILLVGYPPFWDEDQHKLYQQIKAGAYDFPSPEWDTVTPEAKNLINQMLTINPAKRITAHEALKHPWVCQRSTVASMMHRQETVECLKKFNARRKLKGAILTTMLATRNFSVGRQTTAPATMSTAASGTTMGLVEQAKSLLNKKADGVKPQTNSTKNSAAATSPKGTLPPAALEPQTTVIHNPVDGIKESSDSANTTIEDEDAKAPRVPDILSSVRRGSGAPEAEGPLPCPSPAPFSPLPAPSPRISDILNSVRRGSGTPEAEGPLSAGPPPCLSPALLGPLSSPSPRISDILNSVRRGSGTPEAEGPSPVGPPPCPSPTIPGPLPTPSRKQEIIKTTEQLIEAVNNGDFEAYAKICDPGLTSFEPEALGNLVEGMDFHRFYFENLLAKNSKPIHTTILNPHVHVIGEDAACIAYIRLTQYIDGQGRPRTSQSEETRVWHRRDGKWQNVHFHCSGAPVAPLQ

[4] = target: Calcium/calmodulin-dependent protein kinase type II subunit beta (Homo sapiens) (UniProt Q13554); conditions: at 10 µM
[5] = target: Calcium/calmodulin-dependent protein kinase type II subunit gamma (Homo sapiens) (UniProt Q13555); conditions: at 1 µM
Sequence of Calcium/calmodulin-dependent protein kinase type II subunit gamma (Homo sapiens) (Q13555 whole entry): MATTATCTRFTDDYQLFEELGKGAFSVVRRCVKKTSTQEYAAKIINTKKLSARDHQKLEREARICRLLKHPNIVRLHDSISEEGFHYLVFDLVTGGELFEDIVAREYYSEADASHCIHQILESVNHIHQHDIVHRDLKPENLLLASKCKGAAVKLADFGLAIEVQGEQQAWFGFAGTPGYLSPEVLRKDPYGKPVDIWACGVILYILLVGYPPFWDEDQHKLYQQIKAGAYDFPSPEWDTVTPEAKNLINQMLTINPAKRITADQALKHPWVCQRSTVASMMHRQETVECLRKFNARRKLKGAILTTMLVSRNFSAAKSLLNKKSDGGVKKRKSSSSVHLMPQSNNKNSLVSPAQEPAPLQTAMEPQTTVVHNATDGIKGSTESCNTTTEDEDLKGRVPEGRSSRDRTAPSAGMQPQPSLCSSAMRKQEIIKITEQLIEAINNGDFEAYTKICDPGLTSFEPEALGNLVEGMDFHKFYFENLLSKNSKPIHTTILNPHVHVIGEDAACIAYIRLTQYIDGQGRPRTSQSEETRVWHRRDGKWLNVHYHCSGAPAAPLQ

[6] = target: Calcium/calmodulin-dependent protein kinase type II subunit gamma (Homo sapiens) (UniProt Q13555); conditions: at 10 µM
[7] = target: Calcium/calmodulin-dependent protein kinase type II subunit delta (Homo sapiens) (UniProt Q13557); conditions: at 1 µM
Sequence of Calcium/calmodulin-dependent protein kinase type II subunit delta (Homo sapiens) (Q13557 whole entry): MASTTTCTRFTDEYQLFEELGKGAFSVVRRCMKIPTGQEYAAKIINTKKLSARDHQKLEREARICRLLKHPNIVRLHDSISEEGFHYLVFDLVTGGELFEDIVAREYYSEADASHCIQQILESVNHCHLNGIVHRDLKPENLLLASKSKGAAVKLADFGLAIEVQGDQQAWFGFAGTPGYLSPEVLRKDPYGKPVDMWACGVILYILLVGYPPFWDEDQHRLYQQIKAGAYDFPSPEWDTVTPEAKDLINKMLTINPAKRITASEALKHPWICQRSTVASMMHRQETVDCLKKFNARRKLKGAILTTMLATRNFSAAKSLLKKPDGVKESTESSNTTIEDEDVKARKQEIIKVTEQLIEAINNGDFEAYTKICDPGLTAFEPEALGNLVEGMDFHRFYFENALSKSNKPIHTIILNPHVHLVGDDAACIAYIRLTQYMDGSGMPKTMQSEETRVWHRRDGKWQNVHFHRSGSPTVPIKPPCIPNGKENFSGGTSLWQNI

[8] = target: Calcium/calmodulin-dependent protein kinase type II subunit delta (Homo sapiens) (UniProt Q13557); conditions: at 10 µM
[9] = target: Death-associated protein kinase 1 (Homo sapiens) (UniProt P53355); conditions: at 10 µM
Sequence of Death-associated protein kinase 1 (Homo sapiens) (P53355 whole entry, looked up): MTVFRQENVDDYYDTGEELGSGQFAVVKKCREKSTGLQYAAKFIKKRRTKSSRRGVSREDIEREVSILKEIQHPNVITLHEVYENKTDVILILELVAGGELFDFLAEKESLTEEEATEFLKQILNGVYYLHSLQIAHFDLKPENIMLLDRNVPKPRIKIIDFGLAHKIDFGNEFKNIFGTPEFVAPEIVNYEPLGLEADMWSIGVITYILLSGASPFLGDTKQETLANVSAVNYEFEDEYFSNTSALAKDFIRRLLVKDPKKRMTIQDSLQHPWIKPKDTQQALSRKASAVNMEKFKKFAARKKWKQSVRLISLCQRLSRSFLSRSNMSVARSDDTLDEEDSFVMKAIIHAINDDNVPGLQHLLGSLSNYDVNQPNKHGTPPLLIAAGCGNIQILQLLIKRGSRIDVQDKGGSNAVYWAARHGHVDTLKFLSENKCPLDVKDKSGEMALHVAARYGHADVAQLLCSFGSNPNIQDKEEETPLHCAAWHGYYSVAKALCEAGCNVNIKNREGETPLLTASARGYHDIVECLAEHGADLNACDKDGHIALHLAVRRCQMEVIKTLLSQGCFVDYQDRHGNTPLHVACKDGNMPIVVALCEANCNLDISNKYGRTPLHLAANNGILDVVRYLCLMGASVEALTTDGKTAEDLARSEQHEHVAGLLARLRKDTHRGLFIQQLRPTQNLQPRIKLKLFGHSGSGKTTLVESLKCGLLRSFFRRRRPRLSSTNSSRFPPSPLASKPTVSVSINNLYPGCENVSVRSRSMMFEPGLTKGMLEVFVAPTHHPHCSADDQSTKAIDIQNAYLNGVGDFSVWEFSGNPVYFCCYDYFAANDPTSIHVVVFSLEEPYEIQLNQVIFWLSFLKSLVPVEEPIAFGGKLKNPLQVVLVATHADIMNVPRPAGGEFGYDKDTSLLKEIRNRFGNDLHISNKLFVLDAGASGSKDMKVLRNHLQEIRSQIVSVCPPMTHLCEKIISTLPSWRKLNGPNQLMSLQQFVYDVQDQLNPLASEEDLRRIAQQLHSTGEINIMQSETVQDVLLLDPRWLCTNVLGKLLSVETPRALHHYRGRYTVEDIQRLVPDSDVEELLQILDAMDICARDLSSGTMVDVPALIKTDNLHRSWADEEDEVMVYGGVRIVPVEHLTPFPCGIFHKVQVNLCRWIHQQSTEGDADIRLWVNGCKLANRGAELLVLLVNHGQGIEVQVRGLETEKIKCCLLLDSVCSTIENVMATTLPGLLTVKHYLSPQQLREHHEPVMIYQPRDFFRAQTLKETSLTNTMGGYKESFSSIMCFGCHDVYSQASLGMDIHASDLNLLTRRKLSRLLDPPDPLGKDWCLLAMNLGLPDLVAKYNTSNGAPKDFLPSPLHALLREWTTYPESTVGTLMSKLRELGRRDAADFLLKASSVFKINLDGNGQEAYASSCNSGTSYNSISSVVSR

[10] = target: Death-associated protein kinase 2 (Homo sapiens) (UniProt Q9UIK4); conditions: at 1 µM
Sequence of Death-associated protein kinase 2 (Homo sapiens) (Q9UIK4 whole entry, looked up): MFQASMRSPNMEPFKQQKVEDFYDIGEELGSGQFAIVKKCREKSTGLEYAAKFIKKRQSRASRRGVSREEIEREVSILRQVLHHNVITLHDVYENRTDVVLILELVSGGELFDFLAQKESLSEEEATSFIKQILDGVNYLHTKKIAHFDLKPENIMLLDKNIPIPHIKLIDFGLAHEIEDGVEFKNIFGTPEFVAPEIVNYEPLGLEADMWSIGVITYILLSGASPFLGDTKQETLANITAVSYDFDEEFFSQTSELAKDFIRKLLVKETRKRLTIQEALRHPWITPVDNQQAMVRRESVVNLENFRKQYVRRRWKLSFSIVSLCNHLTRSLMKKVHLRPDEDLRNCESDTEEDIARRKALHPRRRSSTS

[11] = target: Death-associated protein kinase 2 (Homo sapiens) (UniProt Q9UIK4); conditions: at 10 µM
[12] = target: T1, Serine/threonine-protein kinase DCLK2 (Homo sapiens) (UniProt Q8N568); conditions: at 1 µM
T1 sequence (whole entry): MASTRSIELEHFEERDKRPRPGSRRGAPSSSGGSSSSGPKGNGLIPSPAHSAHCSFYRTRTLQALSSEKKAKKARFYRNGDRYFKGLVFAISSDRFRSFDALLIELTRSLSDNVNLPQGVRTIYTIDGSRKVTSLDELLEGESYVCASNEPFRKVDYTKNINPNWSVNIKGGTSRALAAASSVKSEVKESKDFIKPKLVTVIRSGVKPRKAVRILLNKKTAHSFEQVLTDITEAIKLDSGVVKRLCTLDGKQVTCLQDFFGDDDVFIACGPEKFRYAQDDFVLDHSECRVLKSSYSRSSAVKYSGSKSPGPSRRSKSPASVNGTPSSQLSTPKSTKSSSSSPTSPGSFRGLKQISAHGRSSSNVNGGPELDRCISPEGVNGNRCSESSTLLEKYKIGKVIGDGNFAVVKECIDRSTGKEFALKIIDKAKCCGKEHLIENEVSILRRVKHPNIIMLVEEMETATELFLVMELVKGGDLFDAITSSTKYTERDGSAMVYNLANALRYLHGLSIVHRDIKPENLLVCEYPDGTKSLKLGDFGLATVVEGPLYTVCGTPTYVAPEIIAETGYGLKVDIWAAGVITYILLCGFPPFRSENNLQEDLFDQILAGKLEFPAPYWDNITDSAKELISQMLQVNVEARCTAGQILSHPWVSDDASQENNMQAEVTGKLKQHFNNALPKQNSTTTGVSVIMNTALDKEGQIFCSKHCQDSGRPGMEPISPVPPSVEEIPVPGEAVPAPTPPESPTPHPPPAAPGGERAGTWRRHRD

[13] = target: T1, Serine/threonine-protein kinase DCLK2 (Homo sapiens); conditions: at 10 µM
[14] = target: T2, Discoidin domain-containing receptor 2 (Homo sapiens) (UniProt Q16832); conditions: at 1 µM
T2 sequence (whole entry): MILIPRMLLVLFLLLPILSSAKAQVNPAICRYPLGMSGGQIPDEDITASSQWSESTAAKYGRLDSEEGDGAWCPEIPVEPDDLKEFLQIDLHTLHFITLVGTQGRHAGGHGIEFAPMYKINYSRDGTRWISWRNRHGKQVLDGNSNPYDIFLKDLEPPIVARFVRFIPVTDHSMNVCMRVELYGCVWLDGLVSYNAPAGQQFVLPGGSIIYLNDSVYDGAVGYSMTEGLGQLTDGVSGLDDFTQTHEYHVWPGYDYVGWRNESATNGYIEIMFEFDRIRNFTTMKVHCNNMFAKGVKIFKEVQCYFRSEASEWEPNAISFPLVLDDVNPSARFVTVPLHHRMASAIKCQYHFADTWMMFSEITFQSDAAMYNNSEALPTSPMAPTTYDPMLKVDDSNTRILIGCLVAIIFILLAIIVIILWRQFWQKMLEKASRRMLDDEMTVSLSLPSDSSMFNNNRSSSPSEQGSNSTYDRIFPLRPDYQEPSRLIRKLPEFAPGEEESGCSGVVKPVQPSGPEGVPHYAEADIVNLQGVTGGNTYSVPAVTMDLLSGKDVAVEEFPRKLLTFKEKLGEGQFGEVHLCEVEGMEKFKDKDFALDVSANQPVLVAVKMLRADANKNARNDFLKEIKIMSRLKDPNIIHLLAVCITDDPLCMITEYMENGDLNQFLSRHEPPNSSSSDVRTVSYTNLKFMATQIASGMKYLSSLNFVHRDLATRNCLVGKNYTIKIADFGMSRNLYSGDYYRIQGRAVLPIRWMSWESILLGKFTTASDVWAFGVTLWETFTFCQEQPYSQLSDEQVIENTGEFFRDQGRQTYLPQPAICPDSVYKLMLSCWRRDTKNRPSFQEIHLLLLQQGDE

[15] = target: T2, Discoidin domain-containing receptor 2 (Homo sapiens); conditions: at 10 µM
[16] = target: T3, Myotonin-protein kinase (Homo sapiens) (UniProt Q09013); conditions: at 1 µM
T3 sequence (whole entry): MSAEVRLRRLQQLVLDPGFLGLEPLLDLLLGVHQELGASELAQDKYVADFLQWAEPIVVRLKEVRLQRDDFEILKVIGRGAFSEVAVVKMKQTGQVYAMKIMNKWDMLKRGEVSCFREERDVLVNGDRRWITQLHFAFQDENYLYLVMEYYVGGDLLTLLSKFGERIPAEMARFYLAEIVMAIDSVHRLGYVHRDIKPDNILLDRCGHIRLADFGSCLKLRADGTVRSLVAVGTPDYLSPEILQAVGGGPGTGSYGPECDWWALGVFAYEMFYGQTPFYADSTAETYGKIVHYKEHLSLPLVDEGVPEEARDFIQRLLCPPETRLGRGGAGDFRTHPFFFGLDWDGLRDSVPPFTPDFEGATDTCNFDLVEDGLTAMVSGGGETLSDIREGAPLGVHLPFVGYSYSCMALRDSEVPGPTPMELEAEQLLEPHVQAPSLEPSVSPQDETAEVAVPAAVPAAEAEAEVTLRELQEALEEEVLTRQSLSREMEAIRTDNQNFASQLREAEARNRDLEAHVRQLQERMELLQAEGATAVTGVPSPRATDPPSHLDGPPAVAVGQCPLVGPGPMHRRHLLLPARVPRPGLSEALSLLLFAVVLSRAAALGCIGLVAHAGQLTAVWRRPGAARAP

[17] = target: T3, Myotonin-protein kinase (Homo sapiens); conditions: at 10 µM
[18] = target: T4, Serine/threonine-protein kinase 17A (Homo sapiens) (UniProt Q9UEE5); conditions: at 1 µM
T4 sequence (whole entry): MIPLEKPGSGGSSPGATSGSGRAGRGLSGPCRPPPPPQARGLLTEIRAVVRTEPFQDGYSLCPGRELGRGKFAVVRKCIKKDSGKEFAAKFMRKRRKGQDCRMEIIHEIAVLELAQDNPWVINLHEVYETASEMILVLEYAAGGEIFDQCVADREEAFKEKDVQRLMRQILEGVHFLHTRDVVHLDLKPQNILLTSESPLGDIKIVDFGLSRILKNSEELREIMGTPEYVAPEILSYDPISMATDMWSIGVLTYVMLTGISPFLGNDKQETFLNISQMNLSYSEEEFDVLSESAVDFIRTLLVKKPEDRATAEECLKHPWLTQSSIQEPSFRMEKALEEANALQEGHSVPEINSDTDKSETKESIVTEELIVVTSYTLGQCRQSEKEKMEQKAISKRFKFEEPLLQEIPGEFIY

[19] = target: T5, Calcium/calmodulin-dependent protein kinase type IV (Homo sapiens) (UniProt Q16566); conditions: at 1 µM
T5 sequence (whole entry): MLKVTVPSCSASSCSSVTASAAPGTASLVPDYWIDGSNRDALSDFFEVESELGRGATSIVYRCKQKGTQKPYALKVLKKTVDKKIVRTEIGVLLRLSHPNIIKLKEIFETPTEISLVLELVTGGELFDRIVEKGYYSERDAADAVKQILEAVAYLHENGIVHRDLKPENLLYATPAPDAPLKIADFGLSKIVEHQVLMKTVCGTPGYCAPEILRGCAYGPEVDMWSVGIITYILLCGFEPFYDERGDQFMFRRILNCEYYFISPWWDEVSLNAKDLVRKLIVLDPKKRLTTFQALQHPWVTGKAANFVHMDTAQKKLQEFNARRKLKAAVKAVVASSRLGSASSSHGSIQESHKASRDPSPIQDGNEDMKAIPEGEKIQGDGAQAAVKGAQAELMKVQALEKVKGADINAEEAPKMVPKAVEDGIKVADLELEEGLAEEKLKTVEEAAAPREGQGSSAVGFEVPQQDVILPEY

[20] = target: T5, Calcium/calmodulin-dependent protein kinase type IV (Homo sapiens); conditions: at 10 µM

Sequence of Calcium/calmodulin-dependent protein kinase type 1 (Homo sapiens) (Q14012 whole entry, looked up): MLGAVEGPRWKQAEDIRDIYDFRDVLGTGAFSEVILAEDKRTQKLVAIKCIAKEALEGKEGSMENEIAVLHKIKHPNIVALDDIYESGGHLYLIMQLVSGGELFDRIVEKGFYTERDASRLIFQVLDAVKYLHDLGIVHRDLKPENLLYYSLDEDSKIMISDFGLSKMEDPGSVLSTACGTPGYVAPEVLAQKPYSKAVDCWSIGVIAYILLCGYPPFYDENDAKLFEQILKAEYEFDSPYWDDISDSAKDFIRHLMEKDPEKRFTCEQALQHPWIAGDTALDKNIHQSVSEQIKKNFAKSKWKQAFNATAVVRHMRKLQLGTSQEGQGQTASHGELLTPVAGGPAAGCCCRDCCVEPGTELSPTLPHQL

SMILES	residual activity [1]	residual activity [2]	residual activity [3]	residual activity [4]	residual activity [5]	residual activity [6]	residual activity [7]	residual activity [8]	residual activity [9]	residual activity [10]	residual activity [11]	residual activity [12]	residual activity [13]	residual activity [14]	residual activity [15]	residual activity [16]	residual activity [17]	residual activity [18]	residual activity [19]	residual activity [20]
O=C(NC(NC(=S)Nc1ccc(F)c([N+](=O)[O-])c1)C(Cl)(Cl)Cl)C(c1ccccc1)c1ccccc1 (configuration not stated)	99%	91%	91%	72%	99%	89%	99%	82%	71%	95%	78%	136%	86%	102%	90%	71%	–	–	–	–
COc1cc2ncnc(Nc3cccc(Cl)c3)c2cc1OC	108%	62%	–	60%	45%	5%	60%	18%	100%	–	–	122%	85%	–	74%	103%	113%	103%	–	–
O=C(CCCc1ccc(-c2ccccc2F)cc1)Nc1ccc(O)cc1	92%	73%	100%	89%	106%	75%	109%	78%	105%	102%	99%	133%	192%	99%	111%	108%	97%	–	104%	–
NC(=O)Nc1sc(-c2ccc(F)cc2)cc1C(N)=O	74%	18%	86%	40%	82%	32%	83%	31%	70%	95%	64%	96%	78%	–	40%	–	–	69%	–	72%
O=C1NC(=O)C(c2cn(CCCn3ccnc3)c3ccccc23)=C1Nc1ccccc1	106%	53%	77%	45%	–	–	77%	23%	–	–	–	100%	79%	–	–	120%	124%	–	106%	74%
O=c1cc(N2CCOCC2)oc2c1ccc1ccccc12	104%	72%	103%	72%	104%	81%	99%	75%	84%	92%	80%	83%	87%	106%	105%	–	–	92%	–	103%
COc1ccc(-c2cnc3c(-c4ccsc4)cnn3c2)cc1	88%	80%	93%	89%	71%	79%	80%	87%	–	–	–	84%	100%	–	–	145%	129%	95%	–	–
CCCCc1c(-c2ccc(OC)cc2)[nH]c2nccnc12	109%	86%	82%	84%	64%	26%	73%	42%	–	101%	100%	72%	106%	71%	59%	–	–	79%	112%	–
CC(C)c1nn(-c2c(Cl)cccc2Cl)c2nc(Cc3ccc(OCCO)cc3)[nH]c(=O)c12	90%	91%	91%	59%	95%	60%	94%	67%	91%	92%	97%	73%	74%	98%	94%	–	87%	96%	–	82%
Nc1ncnc2[nH]nc(Nc3ccc(F)cc3)c12	91%	72%	67%	20%	–	30%	77%	26%	–	99%	100%	107%	96%	95%	92%	–	–	45%	100%	104%
COc1cc2nccc(Oc3ccc(NC(=O)Nc4cc(C)on4)c(Cl)c3)c2cc1OC	105%	41%	97%	69%	108%	70%	102%	–	69%	–	–	99%	104%	1%	0%	100%	148%	–	123%	54%
c1ccc(-c2cnc(Nc3ccc(OCCN4CCCC4)cc3)s2)cc1	101%	41%	48%	7%	19%	-1%	22%	4%	–	–	–	108%	54%	100%	48%	–	–	31%	–	–
NCCNc1ncc(C(N)=O)c(Nc2cccc(C(F)(F)F)c2)n1	20%	-5%	73%	23%	55%	3%	51%	9%	–	–	–	73%	66%	–	–	–	–	–	114%	72%
